Measurements taken from the supplement of paper PMC11732987, “Enantioselective OTUD7B fragment discovery through chemoproteomics screening and high-throughput optimisation” (Communications Chemistry, 2025).

Legend:
Assay in all cases: log2 ratio of Biotin-Ahx-Ub-VS probe labelling (fragment/DMSO); higher = less target engagement (more negative = stronger competition), active = hit call of the paper (q ≤ 0.05, log2 ratio ≤ -1)
Conditions in all cases: compound concentration: 200 uM; treatment time: 3 h
[1] = target: T1, USP42 (UniProt Q9H9J4)
T1 sequence (whole entry): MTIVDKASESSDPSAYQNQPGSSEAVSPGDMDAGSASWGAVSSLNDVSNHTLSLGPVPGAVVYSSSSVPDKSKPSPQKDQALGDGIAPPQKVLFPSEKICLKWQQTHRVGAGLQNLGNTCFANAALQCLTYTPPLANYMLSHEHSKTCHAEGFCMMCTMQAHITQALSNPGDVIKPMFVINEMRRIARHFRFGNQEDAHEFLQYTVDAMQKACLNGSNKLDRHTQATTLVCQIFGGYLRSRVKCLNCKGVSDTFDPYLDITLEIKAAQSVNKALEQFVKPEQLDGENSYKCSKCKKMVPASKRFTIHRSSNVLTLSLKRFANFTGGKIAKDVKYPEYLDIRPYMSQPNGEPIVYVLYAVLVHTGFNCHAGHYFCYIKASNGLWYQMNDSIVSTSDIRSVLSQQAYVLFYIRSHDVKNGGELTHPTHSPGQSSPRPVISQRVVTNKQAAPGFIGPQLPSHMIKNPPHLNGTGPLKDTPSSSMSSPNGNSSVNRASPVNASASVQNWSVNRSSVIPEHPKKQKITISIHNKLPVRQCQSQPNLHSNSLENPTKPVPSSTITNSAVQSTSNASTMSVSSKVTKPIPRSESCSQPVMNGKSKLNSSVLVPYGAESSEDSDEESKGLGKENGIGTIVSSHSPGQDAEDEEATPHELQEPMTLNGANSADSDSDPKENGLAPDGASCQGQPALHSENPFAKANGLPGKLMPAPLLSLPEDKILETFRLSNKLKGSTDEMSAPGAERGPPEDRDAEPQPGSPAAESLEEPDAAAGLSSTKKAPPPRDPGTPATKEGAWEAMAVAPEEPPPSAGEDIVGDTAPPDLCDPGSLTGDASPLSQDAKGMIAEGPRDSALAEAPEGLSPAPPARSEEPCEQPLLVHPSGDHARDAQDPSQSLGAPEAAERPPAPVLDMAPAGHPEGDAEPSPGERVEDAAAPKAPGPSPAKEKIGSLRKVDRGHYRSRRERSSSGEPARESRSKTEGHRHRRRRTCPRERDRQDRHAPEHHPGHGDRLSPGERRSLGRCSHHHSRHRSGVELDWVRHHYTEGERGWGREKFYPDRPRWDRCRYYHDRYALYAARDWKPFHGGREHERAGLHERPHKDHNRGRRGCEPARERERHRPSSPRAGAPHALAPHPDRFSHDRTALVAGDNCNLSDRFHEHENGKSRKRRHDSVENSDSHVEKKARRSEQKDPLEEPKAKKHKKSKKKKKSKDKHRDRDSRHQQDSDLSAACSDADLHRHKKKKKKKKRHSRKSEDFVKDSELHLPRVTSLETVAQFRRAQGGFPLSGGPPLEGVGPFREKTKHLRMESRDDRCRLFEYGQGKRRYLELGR
Outline: (§1)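 HEK293T lysate (495 µg per sample, in Tris/CHAPS/IGEPAL buffer with protease inhibitors) was exposed in triplicate for 3 h to fragment at 200 µM or to vehicle, then to Biotin-Ahx-Ub-VS at 0.5 µM final for 1 h. Labelled DUBs were enriched on NeutrAvidin, digested with LysC and trypsin, and analysed by diaPASEF LC-MS/MS. Spectronaut label-free quantities were normalised to the global median, and values are average log2 ratios of fragment over vehicle from an unpaired t-test. Only proteins with ≥2 unique peptides were used.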

[2] = target: USP46 (UniProt P62068)
Sequence of USP46 (P62068 whole entry): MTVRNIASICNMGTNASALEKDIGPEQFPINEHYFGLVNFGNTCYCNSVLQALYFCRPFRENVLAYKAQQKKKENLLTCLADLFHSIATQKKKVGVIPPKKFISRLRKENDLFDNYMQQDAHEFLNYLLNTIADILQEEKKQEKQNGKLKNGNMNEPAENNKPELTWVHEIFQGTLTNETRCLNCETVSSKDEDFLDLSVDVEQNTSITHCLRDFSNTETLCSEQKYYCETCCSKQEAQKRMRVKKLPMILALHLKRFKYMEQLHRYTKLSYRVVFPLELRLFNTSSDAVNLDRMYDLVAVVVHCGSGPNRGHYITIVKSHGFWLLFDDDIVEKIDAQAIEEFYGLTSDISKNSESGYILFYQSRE
Outline: as §1

[3] = target: T2, USP47 (UniProt Q96K76)
T2 sequence (whole entry): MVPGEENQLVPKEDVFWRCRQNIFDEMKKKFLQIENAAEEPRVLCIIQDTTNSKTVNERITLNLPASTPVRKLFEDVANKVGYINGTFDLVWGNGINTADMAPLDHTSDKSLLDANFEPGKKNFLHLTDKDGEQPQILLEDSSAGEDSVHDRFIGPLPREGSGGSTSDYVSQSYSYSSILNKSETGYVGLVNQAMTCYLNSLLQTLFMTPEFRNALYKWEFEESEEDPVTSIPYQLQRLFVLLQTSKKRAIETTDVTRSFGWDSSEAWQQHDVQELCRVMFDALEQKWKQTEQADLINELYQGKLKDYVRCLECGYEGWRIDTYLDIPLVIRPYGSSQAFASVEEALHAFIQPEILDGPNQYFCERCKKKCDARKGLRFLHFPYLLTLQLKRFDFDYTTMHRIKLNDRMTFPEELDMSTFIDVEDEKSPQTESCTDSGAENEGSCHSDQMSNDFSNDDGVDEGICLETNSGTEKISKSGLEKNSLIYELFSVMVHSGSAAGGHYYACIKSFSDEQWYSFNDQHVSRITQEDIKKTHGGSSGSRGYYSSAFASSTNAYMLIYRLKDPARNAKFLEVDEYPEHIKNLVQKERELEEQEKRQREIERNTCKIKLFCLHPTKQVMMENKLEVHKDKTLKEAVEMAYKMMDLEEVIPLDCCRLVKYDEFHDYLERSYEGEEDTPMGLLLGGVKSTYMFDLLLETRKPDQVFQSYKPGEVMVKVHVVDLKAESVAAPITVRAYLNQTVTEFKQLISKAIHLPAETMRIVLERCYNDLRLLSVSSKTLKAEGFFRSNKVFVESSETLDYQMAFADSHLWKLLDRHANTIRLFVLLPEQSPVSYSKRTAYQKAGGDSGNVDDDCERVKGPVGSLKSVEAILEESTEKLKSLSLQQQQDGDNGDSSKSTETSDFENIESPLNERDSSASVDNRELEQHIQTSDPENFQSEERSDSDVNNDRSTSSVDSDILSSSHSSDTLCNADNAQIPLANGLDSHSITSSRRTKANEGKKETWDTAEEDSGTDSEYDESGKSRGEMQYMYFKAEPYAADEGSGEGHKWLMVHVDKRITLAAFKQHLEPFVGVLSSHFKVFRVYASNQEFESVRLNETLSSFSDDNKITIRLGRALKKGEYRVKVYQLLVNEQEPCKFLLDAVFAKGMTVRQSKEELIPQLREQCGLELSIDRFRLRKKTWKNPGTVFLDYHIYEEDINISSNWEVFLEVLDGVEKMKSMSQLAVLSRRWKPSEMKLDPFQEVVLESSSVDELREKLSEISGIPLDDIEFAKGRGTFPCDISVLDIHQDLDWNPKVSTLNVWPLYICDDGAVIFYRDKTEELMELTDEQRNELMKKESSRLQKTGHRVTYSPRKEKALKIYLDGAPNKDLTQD
Outline: as §1

[4] = target: T3, USP48 (UniProt Q86UV5)
T3 sequence (whole entry): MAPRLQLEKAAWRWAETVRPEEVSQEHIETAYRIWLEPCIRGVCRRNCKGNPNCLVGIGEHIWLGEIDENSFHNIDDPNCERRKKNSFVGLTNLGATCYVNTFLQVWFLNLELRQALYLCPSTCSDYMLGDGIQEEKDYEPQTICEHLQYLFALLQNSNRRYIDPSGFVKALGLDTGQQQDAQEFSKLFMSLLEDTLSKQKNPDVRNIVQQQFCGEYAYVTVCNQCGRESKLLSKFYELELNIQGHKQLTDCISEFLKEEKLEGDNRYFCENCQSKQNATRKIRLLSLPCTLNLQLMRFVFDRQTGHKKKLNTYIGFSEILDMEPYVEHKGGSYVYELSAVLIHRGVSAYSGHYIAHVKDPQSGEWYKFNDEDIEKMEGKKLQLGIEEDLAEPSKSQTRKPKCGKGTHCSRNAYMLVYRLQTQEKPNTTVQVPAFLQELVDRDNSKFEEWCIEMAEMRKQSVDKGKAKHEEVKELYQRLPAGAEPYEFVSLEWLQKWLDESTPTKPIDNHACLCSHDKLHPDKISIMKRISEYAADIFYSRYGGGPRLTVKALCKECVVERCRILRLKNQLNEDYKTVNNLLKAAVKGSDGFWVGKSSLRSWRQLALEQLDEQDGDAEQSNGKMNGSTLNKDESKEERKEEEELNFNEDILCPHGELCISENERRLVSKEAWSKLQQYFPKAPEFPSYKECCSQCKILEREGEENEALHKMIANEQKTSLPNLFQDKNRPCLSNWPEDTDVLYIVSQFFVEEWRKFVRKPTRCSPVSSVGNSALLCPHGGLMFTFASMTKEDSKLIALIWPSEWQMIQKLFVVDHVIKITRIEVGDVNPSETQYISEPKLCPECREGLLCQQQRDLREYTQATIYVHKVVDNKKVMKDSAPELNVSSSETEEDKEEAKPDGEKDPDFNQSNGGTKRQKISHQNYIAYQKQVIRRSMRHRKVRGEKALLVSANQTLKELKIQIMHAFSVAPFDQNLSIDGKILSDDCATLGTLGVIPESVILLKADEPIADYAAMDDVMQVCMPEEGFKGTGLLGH
Outline: as §1

[5] = target: T4, USP5 (UniProt P45974)
T4 sequence (whole entry): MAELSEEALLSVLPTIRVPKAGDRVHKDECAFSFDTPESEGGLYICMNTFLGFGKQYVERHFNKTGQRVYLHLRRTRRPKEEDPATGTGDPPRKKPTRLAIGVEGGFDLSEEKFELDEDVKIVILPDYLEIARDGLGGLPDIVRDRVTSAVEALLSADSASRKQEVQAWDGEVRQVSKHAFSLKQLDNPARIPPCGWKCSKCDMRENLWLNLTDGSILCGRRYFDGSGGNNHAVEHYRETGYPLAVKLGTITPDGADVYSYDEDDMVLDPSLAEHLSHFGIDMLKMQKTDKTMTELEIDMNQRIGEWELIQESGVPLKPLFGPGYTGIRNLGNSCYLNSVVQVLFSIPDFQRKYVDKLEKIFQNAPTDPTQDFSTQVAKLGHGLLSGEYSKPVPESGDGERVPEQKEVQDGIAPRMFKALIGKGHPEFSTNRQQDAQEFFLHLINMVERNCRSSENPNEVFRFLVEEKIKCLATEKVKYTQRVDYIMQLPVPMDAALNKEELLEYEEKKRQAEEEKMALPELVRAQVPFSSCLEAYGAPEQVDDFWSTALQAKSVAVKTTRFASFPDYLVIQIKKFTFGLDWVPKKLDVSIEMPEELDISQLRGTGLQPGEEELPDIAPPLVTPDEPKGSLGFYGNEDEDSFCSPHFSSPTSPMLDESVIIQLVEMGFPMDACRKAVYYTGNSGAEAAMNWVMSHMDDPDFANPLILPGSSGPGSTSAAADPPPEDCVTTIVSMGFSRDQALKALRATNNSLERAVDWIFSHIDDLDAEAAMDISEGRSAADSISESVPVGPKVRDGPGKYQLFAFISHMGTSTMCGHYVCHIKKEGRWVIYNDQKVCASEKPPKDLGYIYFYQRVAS
Outline: as §1

[6] = target: USP54 (UniProt Q70EL1)
Outline: as §1

[7] = target: USP7 (UniProt Q93009)
Sequence of USP7 (Q93009 whole entry, looked up): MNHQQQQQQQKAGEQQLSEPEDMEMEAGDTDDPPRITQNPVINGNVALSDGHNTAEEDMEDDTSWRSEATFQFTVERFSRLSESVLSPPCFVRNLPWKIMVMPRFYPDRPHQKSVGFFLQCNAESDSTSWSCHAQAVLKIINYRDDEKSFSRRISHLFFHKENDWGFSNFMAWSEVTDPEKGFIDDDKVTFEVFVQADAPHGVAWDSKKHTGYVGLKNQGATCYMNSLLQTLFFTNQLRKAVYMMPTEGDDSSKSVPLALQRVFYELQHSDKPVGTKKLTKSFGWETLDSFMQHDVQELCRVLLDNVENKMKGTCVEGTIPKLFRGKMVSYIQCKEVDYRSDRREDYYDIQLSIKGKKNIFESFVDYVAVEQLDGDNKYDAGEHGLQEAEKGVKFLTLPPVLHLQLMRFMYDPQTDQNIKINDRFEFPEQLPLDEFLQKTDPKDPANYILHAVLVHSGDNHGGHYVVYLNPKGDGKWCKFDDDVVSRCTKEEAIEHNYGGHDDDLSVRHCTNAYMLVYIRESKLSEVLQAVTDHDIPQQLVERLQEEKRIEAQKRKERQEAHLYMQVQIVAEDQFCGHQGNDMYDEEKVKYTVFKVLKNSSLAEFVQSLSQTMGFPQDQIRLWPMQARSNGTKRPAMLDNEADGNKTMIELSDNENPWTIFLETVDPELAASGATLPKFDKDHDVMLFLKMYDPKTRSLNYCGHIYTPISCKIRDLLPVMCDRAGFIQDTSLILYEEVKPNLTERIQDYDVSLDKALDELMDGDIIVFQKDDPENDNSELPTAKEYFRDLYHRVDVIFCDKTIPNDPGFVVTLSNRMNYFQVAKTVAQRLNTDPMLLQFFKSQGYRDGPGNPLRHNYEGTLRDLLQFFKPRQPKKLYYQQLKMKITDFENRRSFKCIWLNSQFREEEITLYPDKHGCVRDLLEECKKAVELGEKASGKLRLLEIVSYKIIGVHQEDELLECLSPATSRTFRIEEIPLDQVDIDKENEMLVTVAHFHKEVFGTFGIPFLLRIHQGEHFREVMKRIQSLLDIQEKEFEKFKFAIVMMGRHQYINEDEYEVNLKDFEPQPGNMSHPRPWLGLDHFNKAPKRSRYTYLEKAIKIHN
Outline: as §1

[8] = target: T5, USP8 (UniProt P40818)
T5 sequence (whole entry): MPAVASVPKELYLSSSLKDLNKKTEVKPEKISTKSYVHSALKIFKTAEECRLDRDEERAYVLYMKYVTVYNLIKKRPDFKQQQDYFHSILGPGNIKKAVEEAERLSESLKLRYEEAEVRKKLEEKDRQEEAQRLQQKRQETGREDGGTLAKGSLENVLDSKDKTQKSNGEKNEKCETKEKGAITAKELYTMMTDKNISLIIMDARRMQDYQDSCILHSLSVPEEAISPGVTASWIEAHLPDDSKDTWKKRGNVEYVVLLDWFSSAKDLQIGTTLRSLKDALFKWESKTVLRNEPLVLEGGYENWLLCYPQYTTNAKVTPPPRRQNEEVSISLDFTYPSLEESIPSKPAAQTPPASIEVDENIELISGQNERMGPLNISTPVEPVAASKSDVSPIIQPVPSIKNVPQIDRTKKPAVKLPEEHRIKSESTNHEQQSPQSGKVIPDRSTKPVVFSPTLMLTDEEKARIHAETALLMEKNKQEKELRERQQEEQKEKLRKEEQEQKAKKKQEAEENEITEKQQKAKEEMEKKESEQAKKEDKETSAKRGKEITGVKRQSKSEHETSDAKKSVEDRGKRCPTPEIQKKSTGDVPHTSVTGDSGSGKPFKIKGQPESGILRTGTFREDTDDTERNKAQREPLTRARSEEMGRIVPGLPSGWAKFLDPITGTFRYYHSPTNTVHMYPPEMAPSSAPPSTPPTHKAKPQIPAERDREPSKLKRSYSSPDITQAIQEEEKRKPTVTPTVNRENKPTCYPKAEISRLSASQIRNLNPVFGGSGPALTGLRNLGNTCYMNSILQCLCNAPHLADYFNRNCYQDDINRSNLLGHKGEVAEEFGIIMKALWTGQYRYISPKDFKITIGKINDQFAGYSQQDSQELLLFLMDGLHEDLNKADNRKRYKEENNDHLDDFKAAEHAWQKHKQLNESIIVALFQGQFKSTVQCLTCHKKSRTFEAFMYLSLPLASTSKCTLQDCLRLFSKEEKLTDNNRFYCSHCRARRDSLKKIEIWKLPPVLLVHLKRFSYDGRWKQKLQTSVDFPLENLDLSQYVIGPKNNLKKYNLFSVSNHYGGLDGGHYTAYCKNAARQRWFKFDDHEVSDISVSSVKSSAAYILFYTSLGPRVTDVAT
Outline: as §1

[9] = target: USP9X (UniProt Q93008)
Sequence of USP9X (Q93008 whole entry): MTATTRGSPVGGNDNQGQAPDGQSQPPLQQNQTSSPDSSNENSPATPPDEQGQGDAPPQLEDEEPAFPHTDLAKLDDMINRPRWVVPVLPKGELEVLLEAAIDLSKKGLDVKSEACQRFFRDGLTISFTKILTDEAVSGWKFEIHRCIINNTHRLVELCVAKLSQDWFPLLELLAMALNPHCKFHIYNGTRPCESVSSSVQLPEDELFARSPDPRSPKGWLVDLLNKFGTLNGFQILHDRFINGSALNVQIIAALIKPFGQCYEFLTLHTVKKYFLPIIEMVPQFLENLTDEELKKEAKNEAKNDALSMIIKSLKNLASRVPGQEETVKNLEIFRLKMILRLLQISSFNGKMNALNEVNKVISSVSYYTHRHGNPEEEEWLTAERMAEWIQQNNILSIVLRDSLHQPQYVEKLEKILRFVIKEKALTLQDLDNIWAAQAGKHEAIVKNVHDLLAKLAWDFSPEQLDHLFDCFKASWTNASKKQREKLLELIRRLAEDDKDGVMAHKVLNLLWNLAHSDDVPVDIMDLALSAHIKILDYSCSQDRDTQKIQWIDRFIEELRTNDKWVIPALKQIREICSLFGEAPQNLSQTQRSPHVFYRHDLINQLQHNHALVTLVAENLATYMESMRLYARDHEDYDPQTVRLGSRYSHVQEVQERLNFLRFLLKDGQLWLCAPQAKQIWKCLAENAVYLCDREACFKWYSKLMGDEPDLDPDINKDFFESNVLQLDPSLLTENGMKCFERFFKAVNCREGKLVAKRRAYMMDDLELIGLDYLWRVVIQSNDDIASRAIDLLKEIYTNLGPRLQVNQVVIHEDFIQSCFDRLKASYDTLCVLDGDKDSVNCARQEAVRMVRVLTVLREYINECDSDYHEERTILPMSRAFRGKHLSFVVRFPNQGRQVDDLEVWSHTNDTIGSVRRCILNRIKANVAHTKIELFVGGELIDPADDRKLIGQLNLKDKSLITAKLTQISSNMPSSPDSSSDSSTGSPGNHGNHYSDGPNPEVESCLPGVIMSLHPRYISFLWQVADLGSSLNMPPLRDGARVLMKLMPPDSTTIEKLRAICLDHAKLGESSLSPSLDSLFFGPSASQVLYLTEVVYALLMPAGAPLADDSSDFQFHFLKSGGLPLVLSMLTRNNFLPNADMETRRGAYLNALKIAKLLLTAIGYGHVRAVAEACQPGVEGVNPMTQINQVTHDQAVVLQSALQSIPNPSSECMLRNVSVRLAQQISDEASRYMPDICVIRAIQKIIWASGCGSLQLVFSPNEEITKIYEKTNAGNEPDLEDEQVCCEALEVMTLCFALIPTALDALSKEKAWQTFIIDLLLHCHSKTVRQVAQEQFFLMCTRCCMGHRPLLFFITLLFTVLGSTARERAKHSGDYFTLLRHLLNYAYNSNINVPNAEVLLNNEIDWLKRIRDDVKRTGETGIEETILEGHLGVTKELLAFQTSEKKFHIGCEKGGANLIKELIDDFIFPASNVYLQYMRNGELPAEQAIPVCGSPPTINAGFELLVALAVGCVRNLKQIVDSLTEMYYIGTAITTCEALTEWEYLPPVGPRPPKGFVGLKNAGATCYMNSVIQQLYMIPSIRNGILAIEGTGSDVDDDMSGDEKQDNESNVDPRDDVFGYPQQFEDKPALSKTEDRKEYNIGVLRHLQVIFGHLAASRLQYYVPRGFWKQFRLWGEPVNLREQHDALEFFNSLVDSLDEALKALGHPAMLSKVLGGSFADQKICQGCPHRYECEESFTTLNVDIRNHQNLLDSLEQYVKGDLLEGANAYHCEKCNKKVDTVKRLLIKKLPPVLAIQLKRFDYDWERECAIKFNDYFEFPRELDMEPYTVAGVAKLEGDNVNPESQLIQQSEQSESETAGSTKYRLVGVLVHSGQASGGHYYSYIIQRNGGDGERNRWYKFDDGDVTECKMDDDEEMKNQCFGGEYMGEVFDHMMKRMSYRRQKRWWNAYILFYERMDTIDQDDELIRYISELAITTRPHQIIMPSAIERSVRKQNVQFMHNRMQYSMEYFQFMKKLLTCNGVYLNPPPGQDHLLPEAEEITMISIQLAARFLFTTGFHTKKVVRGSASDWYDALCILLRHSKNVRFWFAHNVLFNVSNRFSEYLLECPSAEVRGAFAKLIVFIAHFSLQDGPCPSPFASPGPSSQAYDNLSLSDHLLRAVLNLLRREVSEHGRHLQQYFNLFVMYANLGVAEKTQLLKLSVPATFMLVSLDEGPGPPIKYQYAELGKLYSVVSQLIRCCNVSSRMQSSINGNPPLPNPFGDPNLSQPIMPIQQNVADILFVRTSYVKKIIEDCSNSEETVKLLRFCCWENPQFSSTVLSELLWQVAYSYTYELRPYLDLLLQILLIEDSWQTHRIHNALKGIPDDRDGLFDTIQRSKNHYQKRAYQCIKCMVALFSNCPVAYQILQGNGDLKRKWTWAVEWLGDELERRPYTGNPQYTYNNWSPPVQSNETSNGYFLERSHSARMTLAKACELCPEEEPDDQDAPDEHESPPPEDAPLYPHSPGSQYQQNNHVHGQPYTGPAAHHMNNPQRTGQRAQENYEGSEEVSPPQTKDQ
Outline: as §1

[10] = target: UniProt O00487
Sequence of UniProt O00487 (O00487 whole entry): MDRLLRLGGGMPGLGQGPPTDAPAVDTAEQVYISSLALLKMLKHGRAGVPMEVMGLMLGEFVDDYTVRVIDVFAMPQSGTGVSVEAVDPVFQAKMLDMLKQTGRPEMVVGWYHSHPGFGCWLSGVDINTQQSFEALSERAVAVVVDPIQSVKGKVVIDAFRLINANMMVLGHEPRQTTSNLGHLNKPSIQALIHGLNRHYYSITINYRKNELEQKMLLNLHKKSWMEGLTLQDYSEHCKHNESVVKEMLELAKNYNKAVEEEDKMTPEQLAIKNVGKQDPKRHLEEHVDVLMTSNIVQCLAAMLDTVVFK
Outline: as §1

Measured: log2 ratio of Biotin-Ahx-Ub-VS probe labelling

O=C(CCl)N1CCCC1c1ccsc1 (stereo not given)
inactive: [1] -0.371 | [2] -0.105 | [3] -0.389 | [4] -0.959 | [5] 0.45 | [6] 0.559 | [7] -0.795 | [8] -0.441 | [9] -0.231 | [10] -0.138
